The source of these data is ChEMBL document CHEMBL1961873, “Compounds: GSK PKIS; Assays: Nanosyn kinase panel” (2012).

Assay [1] addresses MAP/microtubule affinity-regulating kinase 3 (Homo sapiens) (UniProt P27448). Particulars: at 1 µM.
For assay [2], the target named is T1, MAP/microtubule affinity-regulating kinase 4 (Homo sapiens) (UniProt Q96L34).
T1 sequence (whole entry): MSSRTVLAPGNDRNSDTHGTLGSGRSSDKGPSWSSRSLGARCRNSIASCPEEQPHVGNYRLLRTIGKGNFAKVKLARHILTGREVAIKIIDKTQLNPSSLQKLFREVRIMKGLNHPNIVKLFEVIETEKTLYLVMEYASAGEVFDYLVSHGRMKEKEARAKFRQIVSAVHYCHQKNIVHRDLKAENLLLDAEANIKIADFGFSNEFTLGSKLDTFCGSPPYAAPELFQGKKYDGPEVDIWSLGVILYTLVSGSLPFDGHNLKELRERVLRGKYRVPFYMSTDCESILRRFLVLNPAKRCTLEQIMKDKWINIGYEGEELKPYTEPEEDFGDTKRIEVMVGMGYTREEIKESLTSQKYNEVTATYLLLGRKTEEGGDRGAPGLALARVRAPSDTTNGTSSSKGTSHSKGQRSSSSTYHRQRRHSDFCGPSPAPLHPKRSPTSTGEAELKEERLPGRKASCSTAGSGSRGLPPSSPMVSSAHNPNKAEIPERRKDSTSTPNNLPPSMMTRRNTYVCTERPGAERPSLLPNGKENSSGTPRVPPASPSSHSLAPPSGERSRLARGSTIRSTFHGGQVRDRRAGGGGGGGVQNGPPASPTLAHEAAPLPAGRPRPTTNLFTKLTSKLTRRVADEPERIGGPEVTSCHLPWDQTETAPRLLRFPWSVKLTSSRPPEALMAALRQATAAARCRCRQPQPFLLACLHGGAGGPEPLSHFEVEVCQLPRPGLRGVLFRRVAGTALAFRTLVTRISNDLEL
Particulars: at 0.1 µM.

Assay [3] has as its target T1, MAP/microtubule affinity-regulating kinase 4 (Homo sapiens). Particulars: at 1 µM.
Assay [4] concerns the target Maternal embryonic leucine zipper kinase (Homo sapiens) (UniProt Q14680). Particulars: at 0.1 µM.
Assay [5] has the same target. Particulars: at 1 µM.
Assay [6] addresses MAP kinase-interacting serine/threonine-protein kinase 1 (Homo sapiens) (UniProt Q9BUB5). Particulars: at 0.1 µM.
Assay [7] has the same target. Particulars: at 1 µM.
The target in assay [8] is MAP kinase-interacting serine/threonine-protein kinase 2 (Homo sapiens) (UniProt Q9HBH9). Particulars: at 0.1 µM.
Sequence of MAP kinase-interacting serine/threonine-protein kinase 2 (Homo sapiens) (Q9HBH9 whole entry, looked up): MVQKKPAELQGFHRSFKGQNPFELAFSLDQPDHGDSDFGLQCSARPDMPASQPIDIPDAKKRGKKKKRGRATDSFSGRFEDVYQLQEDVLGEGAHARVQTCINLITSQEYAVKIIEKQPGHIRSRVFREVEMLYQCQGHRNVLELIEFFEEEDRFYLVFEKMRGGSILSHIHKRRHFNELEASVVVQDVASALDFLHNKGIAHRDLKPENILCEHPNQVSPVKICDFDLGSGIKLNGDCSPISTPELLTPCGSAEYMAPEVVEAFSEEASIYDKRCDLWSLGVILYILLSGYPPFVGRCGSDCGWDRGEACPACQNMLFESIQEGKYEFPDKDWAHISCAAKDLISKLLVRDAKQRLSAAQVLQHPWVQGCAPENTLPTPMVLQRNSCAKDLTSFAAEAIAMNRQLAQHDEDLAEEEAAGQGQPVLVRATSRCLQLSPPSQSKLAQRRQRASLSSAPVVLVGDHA
Assay [9] has the same target. Particulars: at 1 µM.
For assay [10], the target named is Serine/threonine-protein kinase MARK2 (Homo sapiens) (UniProt Q7KZI7). Particulars: at 0.1 µM.
Sequence of Serine/threonine-protein kinase MARK2 (Homo sapiens) (Q7KZI7 whole entry): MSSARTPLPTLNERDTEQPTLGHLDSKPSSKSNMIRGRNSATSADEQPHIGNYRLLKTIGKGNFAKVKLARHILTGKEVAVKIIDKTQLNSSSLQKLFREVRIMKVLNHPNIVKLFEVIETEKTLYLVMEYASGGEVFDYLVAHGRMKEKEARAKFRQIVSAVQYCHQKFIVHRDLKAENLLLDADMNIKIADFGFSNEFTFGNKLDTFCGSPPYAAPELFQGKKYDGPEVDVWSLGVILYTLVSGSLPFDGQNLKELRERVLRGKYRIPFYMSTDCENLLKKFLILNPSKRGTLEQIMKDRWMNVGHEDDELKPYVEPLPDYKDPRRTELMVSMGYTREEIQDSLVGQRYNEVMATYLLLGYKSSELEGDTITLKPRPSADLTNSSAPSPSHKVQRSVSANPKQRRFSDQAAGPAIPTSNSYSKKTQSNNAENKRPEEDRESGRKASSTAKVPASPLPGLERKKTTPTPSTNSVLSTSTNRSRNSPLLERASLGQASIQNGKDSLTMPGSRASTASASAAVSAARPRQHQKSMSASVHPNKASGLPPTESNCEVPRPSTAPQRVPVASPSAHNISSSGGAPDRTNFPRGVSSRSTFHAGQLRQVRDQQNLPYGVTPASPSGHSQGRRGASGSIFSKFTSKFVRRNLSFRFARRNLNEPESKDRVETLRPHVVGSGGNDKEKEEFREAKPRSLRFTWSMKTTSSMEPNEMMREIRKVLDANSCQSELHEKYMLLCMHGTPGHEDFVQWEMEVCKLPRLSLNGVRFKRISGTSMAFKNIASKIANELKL
Assay [11] has the same target. Particulars: at 1 µM.
The target of assay [12] is PAS domain-containing serine/threonine-protein kinase (Homo sapiens) (UniProt Q96RG2). Particulars: at 0.1 µM.
Sequence of PAS domain-containing serine/threonine-protein kinase (Homo sapiens) (Q96RG2 whole entry, the tested form may be a part): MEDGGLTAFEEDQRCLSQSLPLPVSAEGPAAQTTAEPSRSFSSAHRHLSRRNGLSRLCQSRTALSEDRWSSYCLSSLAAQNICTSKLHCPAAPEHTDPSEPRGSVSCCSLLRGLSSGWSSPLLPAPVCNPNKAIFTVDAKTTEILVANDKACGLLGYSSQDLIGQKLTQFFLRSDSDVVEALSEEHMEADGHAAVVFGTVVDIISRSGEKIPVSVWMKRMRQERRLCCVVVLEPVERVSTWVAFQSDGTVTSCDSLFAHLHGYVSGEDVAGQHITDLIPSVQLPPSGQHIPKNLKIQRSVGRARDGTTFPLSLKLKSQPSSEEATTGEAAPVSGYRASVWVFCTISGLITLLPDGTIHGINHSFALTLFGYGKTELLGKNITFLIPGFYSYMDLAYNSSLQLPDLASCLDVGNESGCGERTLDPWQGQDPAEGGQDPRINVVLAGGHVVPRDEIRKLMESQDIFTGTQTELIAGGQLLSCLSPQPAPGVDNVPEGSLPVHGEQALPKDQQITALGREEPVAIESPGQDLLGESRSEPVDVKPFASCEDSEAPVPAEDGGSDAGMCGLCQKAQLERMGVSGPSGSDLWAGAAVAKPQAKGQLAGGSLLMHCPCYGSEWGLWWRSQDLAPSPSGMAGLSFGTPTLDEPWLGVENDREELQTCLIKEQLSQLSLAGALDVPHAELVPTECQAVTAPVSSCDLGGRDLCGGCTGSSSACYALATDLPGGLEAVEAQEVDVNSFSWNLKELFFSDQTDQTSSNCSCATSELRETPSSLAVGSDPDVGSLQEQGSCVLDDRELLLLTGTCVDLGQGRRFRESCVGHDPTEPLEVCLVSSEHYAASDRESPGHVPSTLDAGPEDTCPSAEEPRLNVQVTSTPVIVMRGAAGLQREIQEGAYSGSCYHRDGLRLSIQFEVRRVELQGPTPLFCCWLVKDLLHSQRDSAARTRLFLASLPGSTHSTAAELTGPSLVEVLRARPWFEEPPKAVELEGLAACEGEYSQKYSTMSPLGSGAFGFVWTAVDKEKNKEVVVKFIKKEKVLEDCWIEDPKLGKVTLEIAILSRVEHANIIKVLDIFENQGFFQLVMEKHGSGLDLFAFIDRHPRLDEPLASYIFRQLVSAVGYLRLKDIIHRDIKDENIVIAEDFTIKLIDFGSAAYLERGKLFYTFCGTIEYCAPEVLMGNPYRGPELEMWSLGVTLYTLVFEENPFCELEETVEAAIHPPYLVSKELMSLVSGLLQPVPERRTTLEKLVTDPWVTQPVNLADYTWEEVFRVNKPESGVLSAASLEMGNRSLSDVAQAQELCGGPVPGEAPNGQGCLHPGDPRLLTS
Assay [13] shares this target. Particulars: at 1 µM.
For assay [14], the target named is Phosphorylase b kinase gamma catalytic chain, skeletal muscle/heart isoform (Homo sapiens) (UniProt Q16816). Particulars: at 0.1 µM.
Sequence of Phosphorylase b kinase gamma catalytic chain, skeletal muscle/heart isoform (Homo sapiens) (Q16816 whole entry, looked up, canonical isoform): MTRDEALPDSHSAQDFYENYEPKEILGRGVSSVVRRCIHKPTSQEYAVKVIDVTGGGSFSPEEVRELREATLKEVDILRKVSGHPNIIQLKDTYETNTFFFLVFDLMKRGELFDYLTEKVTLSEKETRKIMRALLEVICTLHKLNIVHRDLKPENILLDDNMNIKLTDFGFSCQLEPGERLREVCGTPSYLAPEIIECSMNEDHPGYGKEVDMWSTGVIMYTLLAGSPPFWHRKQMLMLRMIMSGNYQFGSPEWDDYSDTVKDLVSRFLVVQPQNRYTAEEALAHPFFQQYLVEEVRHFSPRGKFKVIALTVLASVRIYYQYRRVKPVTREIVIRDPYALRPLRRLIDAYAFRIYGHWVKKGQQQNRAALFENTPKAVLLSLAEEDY
Assay [15] shares this target. Particulars: at 1 µM.
Assay [16] has as its target T2, Phosphorylase b kinase gamma catalytic chain, liver/testis isoform (Homo sapiens) (UniProt P15735).
T2 sequence (whole entry): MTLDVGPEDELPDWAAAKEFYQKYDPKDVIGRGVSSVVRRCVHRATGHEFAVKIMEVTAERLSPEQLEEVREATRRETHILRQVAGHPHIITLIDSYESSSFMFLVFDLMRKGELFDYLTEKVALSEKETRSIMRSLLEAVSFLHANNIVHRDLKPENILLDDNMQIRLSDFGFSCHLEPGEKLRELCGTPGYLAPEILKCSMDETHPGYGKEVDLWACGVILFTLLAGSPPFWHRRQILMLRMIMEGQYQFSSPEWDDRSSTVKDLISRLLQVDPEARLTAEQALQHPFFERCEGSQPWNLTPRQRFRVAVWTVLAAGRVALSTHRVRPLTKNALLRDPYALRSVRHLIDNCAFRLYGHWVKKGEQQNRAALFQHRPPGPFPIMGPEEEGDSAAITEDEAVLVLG
Particulars: at 0.1 µM.

In assay [17] the target is T2, Phosphorylase b kinase gamma catalytic chain, liver/testis isoform (Homo sapiens). Particulars: at 1 µM.
For assay [18], the target named is Serine/threonine-protein kinase pim-1 (Homo sapiens) (UniProt P11309). Particulars: at 0.1 µM.
Sequence of Serine/threonine-protein kinase pim-1 (Homo sapiens) (P11309 whole entry, looked up): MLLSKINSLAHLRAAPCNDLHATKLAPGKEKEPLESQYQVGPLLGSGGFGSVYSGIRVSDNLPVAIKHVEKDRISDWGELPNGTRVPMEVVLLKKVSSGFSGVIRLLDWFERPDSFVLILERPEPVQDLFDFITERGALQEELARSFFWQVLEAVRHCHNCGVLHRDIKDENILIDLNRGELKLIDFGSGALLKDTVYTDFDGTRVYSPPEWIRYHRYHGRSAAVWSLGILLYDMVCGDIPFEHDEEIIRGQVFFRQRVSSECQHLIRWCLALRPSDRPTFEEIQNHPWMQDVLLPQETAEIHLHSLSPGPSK
For assay [19] the target is unchanged. Particulars: at 1 µM.
Assay [20] addresses Serine/threonine-protein kinase pim-2 (Homo sapiens) (UniProt Q9P1W9). Particulars: at 0.1 µM.

Sequence of MAP/microtubule affinity-regulating kinase 3 (Homo sapiens) (P27448 whole entry, looked up): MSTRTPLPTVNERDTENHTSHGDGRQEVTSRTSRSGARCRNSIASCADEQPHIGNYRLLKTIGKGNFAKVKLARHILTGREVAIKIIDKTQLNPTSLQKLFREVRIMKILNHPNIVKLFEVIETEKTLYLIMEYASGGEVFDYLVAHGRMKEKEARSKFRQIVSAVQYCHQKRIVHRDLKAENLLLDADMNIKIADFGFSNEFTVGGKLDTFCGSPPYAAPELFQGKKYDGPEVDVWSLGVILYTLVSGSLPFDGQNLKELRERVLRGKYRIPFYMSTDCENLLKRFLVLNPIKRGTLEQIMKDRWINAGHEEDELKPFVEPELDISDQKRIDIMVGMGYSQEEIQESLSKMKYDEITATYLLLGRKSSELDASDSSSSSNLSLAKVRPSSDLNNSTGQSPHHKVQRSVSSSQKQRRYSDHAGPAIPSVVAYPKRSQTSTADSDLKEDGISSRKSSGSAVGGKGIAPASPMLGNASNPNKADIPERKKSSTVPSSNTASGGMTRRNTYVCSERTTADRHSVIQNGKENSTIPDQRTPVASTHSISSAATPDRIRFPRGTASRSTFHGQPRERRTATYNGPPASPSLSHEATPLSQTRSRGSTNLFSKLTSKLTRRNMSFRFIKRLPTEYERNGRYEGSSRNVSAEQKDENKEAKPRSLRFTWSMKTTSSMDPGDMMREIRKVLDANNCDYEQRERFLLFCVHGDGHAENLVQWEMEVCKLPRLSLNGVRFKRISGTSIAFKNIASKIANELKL
Sequence of Serine/threonine-protein kinase pim-2 (Homo sapiens) (Q9P1W9 whole entry, looked up): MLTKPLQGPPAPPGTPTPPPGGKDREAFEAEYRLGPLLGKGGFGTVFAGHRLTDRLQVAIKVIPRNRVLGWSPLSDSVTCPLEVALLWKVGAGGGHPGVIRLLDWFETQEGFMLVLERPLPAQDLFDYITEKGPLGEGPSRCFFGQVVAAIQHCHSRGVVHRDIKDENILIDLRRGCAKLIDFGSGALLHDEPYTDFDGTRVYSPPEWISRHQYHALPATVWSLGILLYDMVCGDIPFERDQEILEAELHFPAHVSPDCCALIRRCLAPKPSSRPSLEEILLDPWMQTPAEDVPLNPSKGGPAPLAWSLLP
Sequence of Maternal embryonic leucine zipper kinase (Homo sapiens) (Q14680 whole entry, looked up): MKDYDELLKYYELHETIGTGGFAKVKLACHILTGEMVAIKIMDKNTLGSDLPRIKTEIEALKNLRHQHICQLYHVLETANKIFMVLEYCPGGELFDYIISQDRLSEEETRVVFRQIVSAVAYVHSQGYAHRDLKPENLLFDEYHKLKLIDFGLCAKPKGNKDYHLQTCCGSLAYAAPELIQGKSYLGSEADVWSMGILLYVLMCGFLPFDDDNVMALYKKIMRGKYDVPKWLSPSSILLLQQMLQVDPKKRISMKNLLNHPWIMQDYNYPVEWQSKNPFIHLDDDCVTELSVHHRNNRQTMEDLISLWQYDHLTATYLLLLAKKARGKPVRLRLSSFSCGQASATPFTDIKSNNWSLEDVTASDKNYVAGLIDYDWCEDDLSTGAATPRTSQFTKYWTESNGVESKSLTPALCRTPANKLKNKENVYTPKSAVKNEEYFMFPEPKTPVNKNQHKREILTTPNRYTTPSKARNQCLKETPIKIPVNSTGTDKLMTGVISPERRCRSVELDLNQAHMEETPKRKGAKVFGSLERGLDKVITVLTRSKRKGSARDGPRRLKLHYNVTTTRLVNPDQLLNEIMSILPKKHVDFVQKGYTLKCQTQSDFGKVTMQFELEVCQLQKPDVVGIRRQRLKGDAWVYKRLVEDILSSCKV

`COc1cccc(-n2ncc3c(N/N=C/c4ccc(S(C)(=O)=O)cc4)ncnc32)c1`: the inhibition (usually the drop in the measured response relative to a control, in per cent) is 4.26% in assay [1]; 1.03% in [2]; 3.52% in assay [3]; 3.61% in assay [4]; 4.85% in [5]; 23.2% in assay [6]. Moreover, the inhibition in assay [7] was 34.2%; in [8], 16.7%; in [9], 23.9%; in [10] it was 0.16%; in assay [11] it was 3.41%; in [12], -0.17%. Also, the inhibition in assay [13] is 0.02%; in assay [14] it was 2.42%; in assay [15], 2.63%; in [16], 1.57%; in assay [17] it was 2.21%; in assay [18], -0.52%. Moreover, the inhibition was 1.73% in assay [19] and -3.69% in assay [20].

As to `CCn1c(-c2nonc2N)nc2c(C#CC(C)(C)O)nc(OCCNC)cc21`, the inhibition in [1] was 11.6%; in assay [2] it was 2.05%; in assay [3], 7.52%; in assay [4], 17.5%; in assay [5], 81.1%; in assay [6], 1.63%. The inhibition in assay [7] was 3.44%; in assay [8] it was 0.5%; in [9], 1.12%; in [10], 1.74%; in assay [11], 10.6%; in assay [12] it was -1.05%. Further, the inhibition in [13] worked out at 0.6%; in [14], 1.42%; in assay [15] it was 4.25%; in assay [16], 3.52%; in [17], 4.33%; in [18], 1.82%. The inhibition in [19] was 4.29%; in assay [20] it was -0.54%.

In the case of `COc1cc(Nc2nccc(-c3cnn4ncccc34)n2)cc(OC)c1`, the inhibition in assay [1] was found to be 34.1%; in assay [2], 3.44%; in assay [3], 22.1%; in assay [4] it was 7.1%; in assay [5] it was 43.9%; in [6] it was 1.97%. Moreover, the inhibition in assay [7] stood at 10.2%; in assay [8], 3.13%; in [9] it was 17.2%; in assay [10], 2.81%; in assay [11], 20%; in assay [12], 0.79%. Also, the inhibition in assay [13] was -0.31%; in assay [14], 7.9%; in [15], 39.2%; in [16] it was 2.69%; in assay [17], 15.6%; in [18] it was 1.41%. For the same molecule, the inhibition came to 6.3% in assay [19] and 1.22% in assay [20].

For `ON=C1CCc2cc(-c3nc(C4CCNCC4)[nH]c3-c3ccncc3)ccc21`, the inhibition in assay [1] is 3.01%; in assay [2], 0.47%; in [3], 1.99%; in [4], -0.02%; in assay [5], 1.75%; in assay [6], 0.86%. The inhibition is 3.6% in assay [7]; 0.66% in assay [8]; 0.78% in assay [9]; -1.2% in assay [10]; 2.57% in assay [11]; 0.03% in assay [12]. Also, the inhibition in assay [13] is -0.46%; in assay [14], 0%; in assay [15], 1.5%; in [16], 0.29%; in assay [17], -2.23%; in assay [18], 1%. Moreover, the inhibition stood at 0.9% in [19] and 0.25% in assay [20].

Regarding `CCCN1CCCC(c2ccc(Nc3nc(Nc4cc(F)ccc4C(N)=O)c4cc[nH]c4n3)c(OC)c2)C1` (stereo not given), the inhibition in [1] is 68.3%; in [2], 7.3%; in [3], 40.7%; in [4], 24%; in assay [5], 75.2%; in assay [6], 3.82%. In addition, the inhibition in assay [7] is 5.92%; in [8] it was 1.87%; in assay [9], 2.51%; in [10], 6.68%; in assay [11] it was 40%; in assay [12] it was -0.3%. In addition, the inhibition in assay [13] was 8.59%; in [14], 51.2%; in [15] it was 77.8%; in assay [16] it was 26.9%; in assay [17] it was 67.6%; in assay [18], 11.7%. For the same molecule, the inhibition in [19] was determined as 50.8%; in assay [20], 0.9%.

Take `O=C1Nc2ccc(-c3cccnc3)cc2C1=Cc1cc(Br)c(O)c(Br)c1`: the inhibition in assay [1] was 6.43%; in [2] it was 1.85%; in assay [3], 3.53%; in assay [4], 3.77%; in assay [5] it was 10.4%; in [6] it was 2.71%. Besides, the inhibition in [7] came to 12.7%; in assay [8], 6.02%; in assay [9] it was 36%; in assay [10] it was 1.17%; in [11], 5.11%; in [12], 0.91%. Also, the inhibition in assay [13] is 1.32%; in [14], 3.37%; in [15], 9.21%; in assay [16], 4.01%; in [17], -0.09%; in assay [18] it was 6.4%. Also, the values for the inhibition in assay [19] and in assay [20] were 37.6% and 8.09%, respectively.

For `CS(=O)(=O)Nc1cccc(-c2ccc3c(NC(=O)C4CC4)n[nH]c3c2)c1`, the inhibition was found to be 6.61% in assay [1]; 1.87% in assay [2]; 3.42% in [3]; 0.93% in assay [4]; 4.3% in assay [5]; 2.34% in assay [6]. Further, the inhibition is 13.5% in [7]; 0.41% in assay [8]; 3.39% in [9]; -1.45% in [10]; 2.88% in [11]; 0.72% in assay [12]. Also, the inhibition in assay [13] is -0.4%; in assay [14], 3.02%; in assay [15], 6.04%; in assay [16], 2.36%; in [17], -0.09%; in assay [18], 0.69%. Also, the results for the inhibition in assay [19] and in [20] were 0.43% and 0.5%, respectively.
